Sfp PPTase inh – qHTS Assay for Inhibitors of Bacillus subtilis Sfp phosphopantetheinyl transferase (PPTase). 4'-phosphopantetheinyl transferase ffp (Bacillus subtilis), Q9F4F7. Biochemical Sfp PPTase activity, qHTS. Potency, µM, for inactives: largest response in the series, negative = inhibition, most hits filed as inhibitors. 310,000 compounds, 3.5% hits;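 also: the enzyme is Sfp with the accession as filed and its product quenches rhodamine fluorescence; 0% = enzyme reaction without inhibitor and -100% = no enzyme wells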
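After 15 min at room temperature with compound, 15 nM Sfp received 5 uM rhodamine-CoA plus 12.5 uM BHQ-2-ybbR (50 mM Hepes pH 7.6, 10 mM MgCl2). Rate came from the fluorescence difference over 30 min, ex 525/em 598 nm.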
G9a inh – qHTS Assay for Inhibitors of Histone Lysine Methyltransferase G9a. G9a H3K9 monomethylation, AlphaScreen, 2 h. Potency, µM (series often up to 102 µM), inactives show at the top dose activity, negative = inhibition, actives largely listed as inhibitors. 350,000 compounds, 8.8% hits; also: % is scaled to controls: 0 for no effect and ±100 for the full control effect; nearly all actives have a fitted effect of over 75% in size
Target sequence (Q96KQ7 913-1193 limits assumed): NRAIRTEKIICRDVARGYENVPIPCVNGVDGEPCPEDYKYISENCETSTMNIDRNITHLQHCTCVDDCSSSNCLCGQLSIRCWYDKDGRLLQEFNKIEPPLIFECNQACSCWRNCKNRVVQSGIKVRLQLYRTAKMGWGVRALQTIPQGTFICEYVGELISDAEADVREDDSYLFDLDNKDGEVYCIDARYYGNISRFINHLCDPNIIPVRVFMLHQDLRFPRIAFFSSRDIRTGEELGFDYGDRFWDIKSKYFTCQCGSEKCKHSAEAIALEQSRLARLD
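G9a (20 nM) preincubated 15 min RT with compounds, then 500 nM biotinylated H3K9 peptide and 20 uM SAM added; 2 h RT reaction. Monomethyl-H3K9 product detected by AlphaScreen with anti-H3K9me1 antibody, streptavidin donor and anti-rabbit IgG acceptor beads.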
JMJD2A Tudor – qHTS Assay for Inhibitors of JMJD2A-Tudor Domain; Potency, µM (top dose mostly 114 µM), for the others: top-dose activity change, negative = inhibition, actives largely listed as inhibitors; Lysine-specific demethylase 4A (Homo sapiens), O75164; AlphaScreen JMJD2A-Tudor / H3K4me3 peptide binding; AID 504339, 2011; 390,000 compounds, 4.4% hits; also: % is scaled to controls: 0 for no effect and ±100 for the full control effect; nearly all actives have a fitted effect of over 50% in size
BAZ2B inh – qHTS Assay for Inhibitors of BAZ2B; Bromodomain adjacent to zinc finger domain protein 2B (Homo sapiens), Q9UIF8; AlphaScreen BAZ2B-H3K14Ac peptide displacement; Potency, µM (top dose mostly 114 µM), for the others: at the top dose activity change, negative = inhibition, usual class: inhibitors; 360,000 compounds, 4.4% hits; AID 504333, 2011; also: % is scaled to controls: 0 for no effect and ±100 for the full control effect; nearly all actives have a fitted effect of over 60% in size
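AlphaScreen displacement of biotin-H3(5-23)K14Ac peptide (50 nM final) from BAZ2B (50 nM final) in PBS pH 7.4, 0.01% Tween-20; complex preformed 30 min RT, then compounds (top 110 uM) 30 min RT, beads 20 min dark.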
HP1b binding inh – HTS for Inhibitors of HP1-beta Chromodomain Interactions with Methylated Histone Tails; AID 540317, 2011; 390,000 compounds, 0.56% hits; AlphaScreen HP1-beta / biotin-H3K9me3 peptide binding; Chromobox protein homolog 1 (Homo sapiens), P83916; Potency, µM (doses to about 114 µM), for the others: at the top dose activity change, negative = inhibition, hits mostly inhibitors; also: nearly all actives have a fitted effect of over 70% in size
Target sequence (P83916 whole entry, looked up): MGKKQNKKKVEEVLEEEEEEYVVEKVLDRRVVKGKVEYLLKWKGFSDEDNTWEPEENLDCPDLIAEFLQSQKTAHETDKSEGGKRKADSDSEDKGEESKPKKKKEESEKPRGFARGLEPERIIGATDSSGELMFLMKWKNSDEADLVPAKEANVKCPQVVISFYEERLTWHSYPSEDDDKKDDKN
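HP1-beta protein (50 nM final) preincubated 30 min at room temperature with biotinylated H3(1-18)K9me3 peptide (50 nM) in PBS pH 7.4, 0.01% Tween-20, then compound added for 30 min. AlphaScreen streptavidin donor/nickel chelate acceptor beads (10 ug/mL final), 30 min dark, luminescence read.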
An asterisk follows results filed as active; ? = inconclusive; . = no result shown; ! = repeats disagree; [ ] = remark or other dose. Compounds with a hit are over-represented: about 12% of the library has one in this group of screens. Calls follow the shape of the dose curve; as a rule, active = well fitted curve in the direction sought with a large enough effect; inconclusive = small, poorly fitted or top-dose-only effect, or another doubt; inactive = no such curve, though single readings can be large; an effect the other way counts as inactive or inconclusive. Potency is read from the fitted curve at half-maximal effect.

SMILES | Sfp PPTase inh | G9a inh | JMJD2A Tudor | BAZ2B inh | HP1b binding inh
COc1ccc(S(=O)(=O)N/N=C\c2ccccc2F)cc1 | 9% | 40µM* | -3% | -2% | 41%
Cc1cc(S(=O)(=O)C(CNC(=O)c2ccc(OC(C)C)cc2)c2cccs2)ccc1F (stereo unspecified) | . | 12%[59 µM] | -20% | -6% | 42%
Cc1ccc(CNn2cn[nH]c2=S)cc1 | . | . | 8.9µM* | . | 38%
O=C(CSc1nnc(-c2ccco2)n1Cc1ccccc1)OC1CCCCC1 | -8% | 50µM* | -23%[57.1 µM] | ? | 2%
COc1cc(-n2c(-c3ccccc3)n[nH]c2=S)c(OC)cc1Cl | ? | . | -18% | ? | 33%
CCc1nc2oc3ccccc3c(=O)c2c(=O)n1Cc1ccccc1 | 6% | ? | -15% | -1% | 33%
Cc1cccc(OCCCCNCc2ccccc2)c1 | -23% | 13µM* | -11%[11.4 µM] | 50µM* | ?
CCOC(=O)c1c(C)nc(C)c(C(=O)OCC)c1-c1ccc(O)c(OC)c1 | 32µM* | 8.9µM* | -22% | 8% | ?
COc1ccc(N2CC(NC(=O)Nc3ccccc3)CC2=O)cc1 (stereo unspecified) | 9% | 42% | -8% | 10% | 26%
CC(C)(C)C(=O)Nc1ccccc1C(=O)NCc1ccco1 | 15% | 5% | -8% | 3% | 29%
COc1ccc(CN=C(C#N)C2=C(O)c3ccccc3C2=O)cc1 | 3% | 35µM* | ? | -37% | 28%
Cc1cc(C)nc(/N=C(\N)Nc2ccc3c(c2)OCCO3)n1 | -6% | -8% | -15% | 15% | 55%
COc1cccc(-c2n[nH]c(=S)n2Cc2ccco2)c1OC | -6% | ? | 7.9µM* | -5% | 14%
CC(=O)c1ccc(NC(=S)NNC(=O)NC2CCCCC2)cc1 | 16µM* | 8.9µM* | -28% | ? | -16%
Clc1ccc(-c2nn3c(-c4cc(-c5ccccc5)n[nH]4)nnc3s2)cc1 | . | . | 12%[57.1 µM] | . | 10%[57 µM]
O=S(=O)(O)c1cccc2c(N=Nc3ccc(O)c4ncccc34)cccc12 | -7% | 10µM* | 25µM* | 22µM* | 22µM*
COC(=O)/C(=C/c1ccco1)NC(=O)c1ccc(Br)o1 | 45µM* | 45µM* | -2% | 13% | 52%
CN1/C(=C\C(=O)CSc2cccc[n+]2[O-])C(C)(C)c2ccccc21 | 16µM* | 10µM* | -3% | -5% | 35%
COc1ccc(S(=O)(=O)N(CC(=O)NCc2ccco2)C2CCCCC2)cc1OC | 50µM* | -30%[12.7 µM] | -36% | -36% | 11%
Cn1cccc1CC(=O)N/N=C/c1ccco1 | -19% | . | -25% | ? | 2%
O=C(CSc1nnc(-c2ccccc2)c2ccccc12)NCC1CCCO1 (stereo unspecified) | -29% | -12% | . | . | .
O=C(O)CCCN1C(=O)/C(=C/c2ccc(-c3nc4ccccc4s3)o2)SC1=S | 40µM* | ? | 10µM* | 10µM* | 16µM*
CCC1CCCCN1S(=O)(=O)c1ccc(C(=O)Nc2sc3c(c2C(N)=O)CCC3)cc1 (stereo unspecified) | . | 0%[59 µM] | -26% | -3% | 14%[57 µM]
Cc1ccc(COC(=O)c2[nH]c3c(c2C)C(=O)CC(c2ccc(N(C)C)cc2)C3)cc1 (stereo unspecified) | . | 6%[59 µM] | -5% | 2% | 26%
COc1ccc(NC(=O)c2cc(S(=O)(=O)N3CCCCC3)ccc2C)cc1S(=O)(=O)N1CCOCC1 | . | . | -8% | . | 2%
SMILES | Sfp PPTase inh | G9a inh | JMJD2A Tudor | BAZ2B inh | HP1b binding inh
CCOc1ccccc1NC(=O)c1c(NC(=O)C(C)Oc2ccc(Cl)cc2)sc2c1CCCCC2 (stereo unspecified) | . | -8%[59 µM] | -26% | -10% | 4%
N#Cc1c(NC(=O)CSc2nc(N)cc(=O)[nH]2)sc2c1CCCCCC2 | 22% | 45µM* | -13% | 2% | -2%
COc1ccc(C(=O)NCc2ccccc2CN2CCCC2)cc1S(=O)(=O)Nc1ccc(C)cc1 | . | ? | -13% | 6% | 33%
COc1ccc(NC(=O)CSC2=C(C#N)C(c3ccco3)C3=C(CCCC3=O)N2)c(OC)c1 (stereo unspecified) | ? | 45µM* | -28% | 79µM* | -9%
Cc1sc2nc(CSc3n[nH]c(N)n3)[nH]c(=O)c2c1C | 79µM* | -13% | -3% | . | 51%
CO/N=C(\C(=O)N[C@@H]1C(=O)N2C(C(=O)O)=C(CSc3nc(=O)c(O)nn3C)CSC12)c1csc(N)n1 (stereo partly specified) | . | 28µM*! | . | . | .
Cc1cc2ccccn2c1C(=O)c1ccncc1 | 5% | -45% | -15% | 5% | 17%
Cc1nn(-c2ccccc2)c(N)c1N=Nc1ccccc1 | -2% | 45µM* | 56µM* | 32µM* | ?
Cc1ccc(NC2=C(Cl)C(=O)c3ccccc3C2=O)cc1 | 16% | 79µM* | ? | ? | -20%
O=c1[nH]c(CSc2nc3ccccc3s2)nc2cc(Cl)ccc12 | -23% | 28µM* | . | -16% | .
CCN1CCN(c2ccc(S(=O)(=O)N3CCCCC3)cc2NC(=O)Cc2ccc(Cl)c(Cl)c2)CC1 | . | 40µM* | ? | ? | -9%
O=C(NC(=S)Nc1cccnc1)c1ccccc1 | 79µM* | 79µM* | 11% | 4% | 3%
O=C(NCCCN1CCN(c2cccc(Cl)c2)CC1)c1ccc2nc(Cc3ccccc3)oc2c1 | . | ? | ? | ? | -11%[57 µM]
Cc1ccsc1/C=N/Nc1ncc(Cl)cc1Cl | 11% | 35%[59 µM] | -24% | -7% | 46%
Cc1ccc(N(C)C(=O)Cn2nc(Cc3ccncc3)c3ccccc3c2=O)cc1C | . | -1%[59 µM] | -8% | -12% | 46%
CC(C)c1ccccc1OCCCN1CCCC1 | -3% | 40µM* | 32µM* | ? | ?
COc1ccc(N2CC(C(=O)OCC(=O)Nc3cccc(C)c3C)CC2=O)cc1 (stereo unspecified) | 24% | 20% | -2% | 1% | 17%
CC[C@H]1OC(=O)[C@H](C)C(=O)[C@H](C)[C@@H](OC2O[C@H](C)C[C@H](N(C)C)[C@@H]2O)[C@@](C)(OC)C[C@@H](C)C(=O)[C@@H](C)C2N(CCCCn3cnc(-c4cccnc4)c3)C(=O)O[C@@]21C (stereo partly specified) | 9% | -45%[12.7 µM] | . | . | .
C=CCOc1ccccc1CN1CCC(CO)(CCOc2ccccc2)CC1 | 1% | 7% | -14% | -1% | 42%
O=[N+]([O-])c1cc(S(=O)(=O)Nc2ccccc2)ccc1N1CCN(c2ccc(O)cc2)CC1 | 56µM* | 5µM* | 13µM* | 28µM* | -83%
CC(NC1CCCC1)C(=O)Nc1ccccc1-c1ccccc1 (stereo unspecified) | -16% | ? | 2µM* | 79µM* | ?

Screens (PubChem BioAssay)
